Assay results: PubChem BioAssay AID1159580 (chemical genetic matrix, 2015)
In all, about 5,500 compounds went through this assay and about 2,000 (36%) were called active. Inconclusive results (about 18%) are left out. Rule as the data show it: active = normalized growth mostly below about 0.91 (no sharp cut-off); inconclusive = no clear call, values can overlap the other calls; inactive = mostly above about 0.92. This is one part of the list.

Assay: chemical genetic growth profiling, strain panel (AID 1159580);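 also: tested at 20 µM; growth read once vehicle control cultures reached saturation at 30 °C; 1 = growth at the plate median or of vehicle wells; lower values mean less growth of the strain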
Conditions: S. cerevisiae deletion strains, growth OD

Measured: normalized growth

NCCCP(=O)(O)O
inactive: locus YAL040C, strain CLN3, active compounds read low 1.04 | locus YCL061C, strain MRC1 (second series), active compounds read low 0.998 | locus YDR150W, strain NUM1, active compounds read low 1.01 | locus YDR363W, strain ESC2, active compounds read low 0.956 | locus YER002W, strain NOP16, active compounds read low 0.981 | locus YGR229C, strain SMI1, active compounds read low 0.984 | locus YNL175C, strain NOP13, active compounds read low 0.978 | locus YNL197C, strain WHI3, active compounds read low 0.979 | locus YNL224C, strain SQS1, active compounds read low 1 | locus YOR083W, strain WHI5 (second series), active compounds read low 0.98 | locus YPL055C, strain LGE1, active compounds read low 1.02 | locus YPL241C, strain CIN2, active compounds read low 0.995
